Reference: ChEMBL document CHEMBL1157539, “Thousands of chemical starting points for antimalarial lead identification” (Nature, 2010)

How the values were obtained:
Type in all cases: functional
Plasmodium falciparum [1] = assay: GSK_TCMDC: Inhibition of Plasmodium falciparum 3D7 in whole red blood cells, using parasite LDH activity as an index of growth. Test compounds present at 2uM
Plasmodium falciparum [2] = assay: GSK_TCMDC: Inhibition of Plasmodium falciparum Dd2 in whole red blood cells, using parasite LDH activity as an index of growth. Test compounds present at 2uM
HepG2 = assay: GSK_TCMDC: Percent inhibition of human HepG2 cell line. Test compounds present at 10uM.

Compound	Inhibition (Plasmodium falciparum [1])	Inhibition (Plasmodium falciparum [2])	Inhibition (HepG2)
O=C(NCCCCN1CCN(c2ccc3c(c2)CCC3)CC1)c1ccc(NC(=O)c2ccc(Cl)cc2)cc1	98%	35%	38%
NCC1CCCN1Cc1ccc(-c2ccc(-c3nc4cc(C(F)(F)F)ccc4[nH]3)cc2)cc1.O=C(O)C(F)(F)F (stereo not drawn)	100%	98%	35%
Cc1csc2nc(-c3ccccn3)nc(Nc3ccc4ncsc4c3)c12.Cl	85%	91%	0%
CCCCCCCC1CCN(C[C@H](O)c2ccnc3ccc(OC)cc23)CC1.O=C(O)C(=O)O	94%	81%	23%
O=c1cc(NCCC(CNCc2cc3ccccc3o2)NCc2cc(Br)cc(Br)c2)[nH]c2ccccc12 (stereo not drawn)	100%	94%	6%
Cc1ccc(CN2CCN(CC(O)COc3ccc4c(c3)CCC4)CC2)cc1 (stereo not drawn)	95%	0%	0%
Fc1cccc(Nc2nc(NCCc3ccc(Cl)cc3)nc(Nc3cccc(F)c3)n2)c1	93%	30%	0%
c1ccc2[nH]c(Nc3ccc(Nc4nc5ccccc5[nH]4)cc3)nc2c1	98%	27%	0%
COc1ccccc1N1CCN(c2cccc(F)c2C#N)CC1	85%	59%	0%
COC(=O)c1ccccc1N1CCN(CCCCNC(=O)c2ccc(NC(=O)c3cc(Cl)cc(Cl)c3)cc2)CC1	100%	42%	20%
O=C(O)C(F)(F)F.OCCC1CCN(Cc2ccc(-c3ccc(-c4nc5ccccc5[nH]4)cc3)cc2)CC1	99%	98%	35%
CCOc1ccc(CCC(=O)O)cc1OCC	94%	0%	60%
Cc1cc2c(/C=C/C(=O)NC3CCC(CCN4CCc5ccc(C#N)cc5CC4)CC3)cccc2[nH]1.Cl (stereo not drawn)	95%	39%	16%
O=C(Nc1ccc(F)c(Cl)c1)c1cc([N+](=O)[O-])cc2cn[nH]c12	100%	67%	32%
COc1cc(Cc2cnc(N)nc2N)ccc1OCc1ccc(-c2csnn2)cc1	97%	0%	33%
Cl.Oc1ccc(-c2cc(COc3ccccc3C(F)(F)F)c(C3=CCNCC3)cc2COc2ccccc2C(F)(F)F)cc1	100%	62%	18%

Compound	Inhibition (Plasmodium falciparum [1])	Inhibition (Plasmodium falciparum [2])	Inhibition (HepG2)
COc1ccc2ncc(F)c(CCN3CC(O)C(CNCc4ccc5oc(=O)ccc5c4)C3)c2n1.Cl (stereo not drawn)	89%	6%	18%
O=C(NCCCN1CCC(Cc2ccccc2)CC1)c1cc2c(Cl)nc3ccccc3c2s1	98%	40%	22%
O=C(/C=C/c1ccc(Cl)c(Cl)c1)NCCCCCN1CCCN(C(=O)Nc2ccc(Cl)cc2)CC1	100%	0%	21%
Cc1cccc(CN2CCCC3(CCN(Cc4ccccc4O)C3)C2)c1 (stereo not drawn)	99%	76%	14%
CCCc1cn2c3c(cc(C(=O)N[C@@H](Cc4ccccc4)[C@H](O)CNC4CCCCC4)cc13)N(CC)S(=O)(=O)CC2.O=CO	98%	98%	2%
O=C(Nc1ccc(Cl)c(C(F)(F)F)c1)Nc1ccc(Cl)c(C(F)(F)F)c1	94%	96%	1%
CC(C)C[C@H](NC(=O)c1cc2ccccc2s1)C(=O)N[C@H]1CCN(Cc2ccc(OCCN3CCNCC3)c3ccccc23)C1.O=C(O)C(F)(F)F	100%	96%	43%
Cc1nc(-c2nc(N3CCOCC3)ncc2-c2ccsc2)sc1C	89%	75%	5%
CCC(C)C#Cc1c(C)nc(N)nc1N (stereo not drawn)	96%	0%	53%
O=C(O)C(F)(F)F.c1cc(CNCCc2ccncc2)cc(-c2ccc(-c3nc4ccccc4[nH]3)s2)c1	100%	97%	1%
C=CC(=O)Nc1ccc(Cl)cc1C(O)c1ccccc1 (stereo not drawn)	100%	5%	0%
Cc1cccc(CNc2ncc(C)c(NCCC(=O)Nc3ccccc3)n2)c1.O=C(O)C(F)(F)F	81%	10%	18%
COc1cc(C)nc2ccc(NC(=O)COCC(=O)Nc3ccc4nc(C)cc(OC)c4c3)cc12	100%	41%	67%
O=C(Cn1c(CCc2cccc(F)c2F)cc(=O)c2ccccc21)N(CCN1CCCC1)Cc1ccc(-c2ccc(C(F)(F)F)cc2)cc1.O=C(O)C(O)C(O)C(=O)O	99%	57%	89%
Cn1cncc1C(=O)Nc1cccc(-c2cccc(-c3nc4cc(C(F)(F)F)ccc4[nH]3)c2)c1	100%	99%	38%
